A short description of this test: M. tuberculosis growth inhibition, dose response, purified and synthesized samples, set 9 (AID 602435). The class given is functional.
In the case of `CC1CC(C)CN(C(=O)c2ccc(CNc3c(N4CCCC4)c(=O)c3=O)cc2)C1` (centres undefined), the IC90 was > 50 µM (active).
In the case of `O=C(C1CCC(CNc2c(N3CCCCC3)c(=O)c2=O)CC1)N1CCCCC1` (centres undefined), the IC90 is > 50 µM (active).
Turning to `O=C(c1ccc(CNc2c(N3CCOCC3)c(=O)c2=O)cc1)N1CCN(c2ccccc2)CC1`, the IC90 was > 100 µM (active).
For the compound `CC(=O)c1ccc(NC(=O)c2ccc(CNc3c(N4CCOCC4)c(=O)c3=O)cc2)cc1`, the IC90 is > 50 µM (active).

The record behind these values is ChEMBL document CHEMBL1201862, “PubChem BioAssay data set” (2004).
